This note sets out measurements from PubChem BioAssay (NCI).

Among the test systems are MOLT-4 leukemia; SR leukemia; RPMI-8226 leukemia; OVCAR-8 ovarian; OVCAR-5 ovarian; OVCAR-4 ovarian; SK-OV-3 ovarian; IGROV1 ovarian; OVCAR-3 ovarian; HS 578T breast; NCI/ADR-RES ovarian; T-47D breast; BT-549 breast; MDA-MB-435 melanoma; SW-620 colon; MCF7 breast; HCT-116 colon; HCC-2998 colon; KM12 colon.
What all share (experiment): NCI-60 one-dose screen, 48 h (100 = growth as untreated, 0 = no growth, -100 = all killed)
Conditions in all cases: 10 µM unless noted

The structures appear in SMILES notation. This is part of a sample that, as a whole, favours compounds with a hit. Of some 83,000 tested, about 20% had one in any assay.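 Assay: single dose, 48 h. Readout: percent growth (0 = no net growth; negative = cell death). Active: <10.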 A number with no mark means an inactive call. The source made the active and inactive calls.

Consider `CC1=C(CCCOC(=O)CN)C2=C(C)C3(CC3)[C@@](C)(O)C(=O)C2=C1`, for which the growth with MOLT-4 leukemia is 84.5%; in the test with SR leukemia it was 94.7%; in the test on RPMI-8226 leukemia it was 88.8%; with OVCAR-8 ovarian, 73.8%; with OVCAR-5 ovarian, 114%; with OVCAR-4 ovarian, 85%. For the same compound, the growth was 51.3% in the test with SK-OV-3 ovarian; 32.8% in the test with IGROV1 ovarian; 101% in the test with OVCAR-3 ovarian; 93.9% in the test on HS 578T breast; 84.7% in the test on NCI/ADR-RES ovarian; 63.6% in the test on T-47D breast. Further, the growth was 65.8% in the test on BT-549 breast; 101% in the test on MDA-MB-435 melanoma; 91.5% in the test on SW-620 colon; 71.1% in the test on MCF7 breast; 71.5% in the test on HCT-116 colon; 85.1% in the test on HCC-2998 colon. Besides, the growth in the test on KM12 colon is 100%.

In the case of `COC(=O)[C@H](Cc1ccccc1)NC(=O)c1csc([C@@H](C[C@H](C(C)C)N(C)C(=O)[C@@H](NC(=O)[C@H]2CCCCN2C)C2CC2)OC(C)=O)n1`, the growth is 10.1% with MOLT-4 leukemia; 6.23% (active) in the test with SR leukemia; 10.3% in the test on RPMI-8226 leukemia; 17% in the test on OVCAR-8 ovarian; 32.3% with OVCAR-5 ovarian; 49.7% in the test on OVCAR-4 ovarian. Besides, the growth is 4.51% (active) in the test with SK-OV-3 ovarian; 29.1% with IGROV1 ovarian; -21.4% (active) in the test with OVCAR-3 ovarian; 6.85% (active) in the test on HS 578T breast; 15.9% in the test with NCI/ADR-RES ovarian; 28.3% with T-47D breast. Further, the growth in the test on BT-549 breast is 2.98% (active); with MDA-MB-435 melanoma it was -44.4% (active); in the test with SW-620 colon, 22.8%; with MCF7 breast, 19.5%; in the test with HCT-116 colon, -16.9% (active); in the test with HCC-2998 colon, 16.1%. The growth in the test on KM12 colon is 2.87% (active).

Consider `C=C1[C@@H](C)[C@H]2[C@H](Cc3ccccc3)NC(=O)[C@]23[C@@H](O)/C=C/[C@@](C)(O)C(=O)[C@@H](C)C/C=C/[C@H]3[C@@H]1O`, for which the growth in the test on MOLT-4 leukemia is 61.5%; in the test on SR leukemia, 64.3%; with RPMI-8226 leukemia, 68.4%; in the test on OVCAR-8 ovarian, 69.3%; with OVCAR-5 ovarian, 38.1%; in the test with OVCAR-4 ovarian, 53.7%. For the same compound, the growth with SK-OV-3 ovarian is 38.1%; in the test with IGROV1 ovarian, 70.5%; in the test on OVCAR-3 ovarian, 46.2%; in the test on HS 578T breast, -11.7% (active); in the test on NCI/ADR-RES ovarian, 94.6%; in the test on T-47D breast, 48.3%. Moreover, the growth in the test on BT-549 breast is 63.1%; with MDA-MB-435 melanoma, 80.5%; with SW-620 colon, 41.8%; in the test on MCF7 breast it was 63.8%; in the test on HCT-116 colon, 50.1%; with HCC-2998 colon, 62.4%. Further, in the test with KM12 colon, the growth is 81.5%.

On to `CC(C)CCC1(CCCl)C(=O)NC(=O)NC1=O`, for which the growth was 112% in the test on MOLT-4 leukemia; 102% in the test with SR leukemia; 103% with RPMI-8226 leukemia; 101% with OVCAR-8 ovarian; 101% in the test with OVCAR-5 ovarian; 99.4% with OVCAR-4 ovarian. In addition, the growth is 102% with SK-OV-3 ovarian; 108% with IGROV1 ovarian; 116% with OVCAR-3 ovarian; 106% in the test on HS 578T breast; 102% in the test on NCI/ADR-RES ovarian; 105% in the test on T-47D breast. Also, the growth with BT-549 breast was 102%; in the test with MDA-MB-435 melanoma, 97%; in the test with SW-620 colon, 98.9%; in the test on MCF7 breast, 96.4%; with HCT-116 colon, 100%; in the test on HCC-2998 colon, 107%. The growth with KM12 colon is 108%.

For the compound `CCC1(C(C)C)C(=O)NC(=S)NC1=O`, the growth in the test on MOLT-4 leukemia was 105%; in the test on SR leukemia, 104%; in the test on RPMI-8226 leukemia, 98.8%; in the test on OVCAR-8 ovarian it was 101%; in the test on OVCAR-5 ovarian, 102%; with OVCAR-4 ovarian it was 107%. In addition, the growth in the test on SK-OV-3 ovarian was 118%; in the test with IGROV1 ovarian it was 113%; in the test with OVCAR-3 ovarian, 101%; in the test with HS 578T breast, 96.3%; in the test on NCI/ADR-RES ovarian, 115%; in the test with T-47D breast, 106%. The growth with BT-549 breast is 113%; in the test with MDA-MB-435 melanoma, 101%; with SW-620 colon it was 97%; in the test on MCF7 breast it was 105%; in the test with HCT-116 colon it was 106%; with HCC-2998 colon, 117%. Also, the growth in the test with KM12 colon is 100%.

With `CC(C)[C@@H]1NC(=O)[C@]2(C)CSC(=N2)c2csc(n2)CNC(=O)C[C@@H](/C=C/CCS)OC1=O`, the growth with MOLT-4 leukemia is 7.47% (active); in the test on SR leukemia, 12%; in the test on RPMI-8226 leukemia it was -15.4% (active); in the test with OVCAR-8 ovarian, -11.9% (active); in the test with OVCAR-5 ovarian it was 25%; in the test with OVCAR-4 ovarian, 27.7%. In addition, the growth was -12.6% (active) in the test with SK-OV-3 ovarian; 0.877% (active) in the test on IGROV1 ovarian; -21.3% (active) in the test with OVCAR-3 ovarian; 7.81% (active) in the test with HS 578T breast; 52% in the test on NCI/ADR-RES ovarian; -17.9% (active) in the test on T-47D breast. The growth with BT-549 breast was 41.7%; in the test with MDA-MB-435 melanoma, 5.9% (active); in the test with SW-620 colon it was 1.33% (active); in the test on MCF7 breast it was 13.9%; in the test with HCT-116 colon, -34.8% (active); in the test with HCC-2998 colon it was -48% (active). Also, the growth in the test on KM12 colon was 1.21% (active).

With `OCCNC(Cc1ccccc1)c1ccc2c(c1)OCO2` (configuration not stated), the growth with MOLT-4 leukemia is 82.6%; in the test with SR leukemia it was 99.1%; in the test on RPMI-8226 leukemia it was 102%; in the test on OVCAR-8 ovarian, 98.7%; in the test on OVCAR-5 ovarian, 105%; in the test with OVCAR-4 ovarian, 117%. The growth in the test with SK-OV-3 ovarian is 74.7%; with IGROV1 ovarian it was 107%; with OVCAR-3 ovarian, 100%; with HS 578T breast it was 103%; in the test on NCI/ADR-RES ovarian it was 102%; in the test on T-47D breast, 60%. The growth in the test on BT-549 breast is 81.2%; with MDA-MB-435 melanoma, 108%; in the test with SW-620 colon, 109%; in the test with MCF7 breast it was 92.9%; with HCT-116 colon, 86.3%; in the test with HCC-2998 colon, 99.3%. Moreover, the growth with KM12 colon was 101%.

Regarding `COc1cc([C@@H]2c3cc4c(cc3[C@H](OC(C)=O)[C@H]3COC(=O)[C@H]23)OCO4)cc(OC)c1OC`, the growth in the test on MOLT-4 leukemia was 16.7%; with SR leukemia, 9.46% (active); with RPMI-8226 leukemia, 23.4%; in the test on OVCAR-8 ovarian, 21.1%; with OVCAR-5 ovarian, 56.4%; with OVCAR-4 ovarian, 41.3%. Besides, the growth with SK-OV-3 ovarian is 39.3%; with IGROV1 ovarian it was 21.2%; in the test on OVCAR-3 ovarian, 1.52% (active); in the test on HS 578T breast it was 46.6%; with NCI/ADR-RES ovarian it was 3.8% (active); with T-47D breast it was 57.8%. Further, the growth with BT-549 breast is 31.5%; in the test with MDA-MB-435 melanoma, -8.58% (active); with SW-620 colon, 27.3%; with MCF7 breast, 14.9%; in the test with HCT-116 colon it was 7.01% (active); in the test with HCC-2998 colon it was 15%. Besides, the growth with KM12 colon is 17.8%.
